A selection: hits, their analogues and other compounds. The true share with any hit is near 1.9%.
NPSR antag: antagonists of human neuropeptide S receptor cAMP signaling; Q6W5P4; CHO-NPSR cells, cAMP TR-FRET, antagonist mode; Potency, µM (titrated, usually from 38.3 µM), for the others: at the top dose activity change, negative = inhibition, actives largely listed as inhibitors; 220,000 compounds, 1% hits; note: % is set by controls: 0 for no effect and ±100 for the full control effect; nearly all actives have a fitted effect of over 50% in size
Target sequence (Q6W5P4 whole entry, looked up): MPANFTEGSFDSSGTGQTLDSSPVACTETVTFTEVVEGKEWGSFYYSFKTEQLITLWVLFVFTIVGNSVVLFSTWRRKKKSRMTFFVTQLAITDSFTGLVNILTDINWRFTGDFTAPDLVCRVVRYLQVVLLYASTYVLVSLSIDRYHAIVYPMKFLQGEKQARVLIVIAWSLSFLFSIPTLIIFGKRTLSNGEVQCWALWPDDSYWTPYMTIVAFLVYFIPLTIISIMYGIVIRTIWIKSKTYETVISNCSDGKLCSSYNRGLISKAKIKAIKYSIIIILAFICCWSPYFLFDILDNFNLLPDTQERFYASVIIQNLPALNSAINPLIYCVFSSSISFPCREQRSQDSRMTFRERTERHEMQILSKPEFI
ERK EGF inh: blocks ERK signaling stimulated by EGF; HEK293-V1b, EGF-stimulated phospho-ERK AlphaScreen; Potency, µM (top dose mostly 11.5 µM), inactives show top-dose activity change, negative = inhibition, hits mostly inhibitors; 130,000 compounds, 0.41% hits;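 note: plate controls were stimulated vehicle wells for no effect and unstimulated vehicle basal for full effect; nearly all actives have a fitted effect of over 55% in size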
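Readout: AlphaScreen signal for phosphorylated ERK in lysed HEK293 cells stably expressing V1b. Stimulus 25 nM EGF, 5 min, following 30 min compound exposure. Data scaled to DMSO basal and full EGF activation.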
HTT aggregate: reduces HttQ103-GFP aggregates in PC12 cells | Potency, µM (highest dose often 46.1 µM), for the others: top-dose activity change, negative = inhibition, most hits filed as inhibitors | AID 1688 | 220,000 compounds, 1.1% hits | PC12 HttQ103-GFP aggregates, Acumen cytometry, 40 h; note: % is set by controls: 0 for no effect and ±100 for the full control effect; nearly all actives have a fitted effect of over 60% in size
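Read-out: GFP aggregate count by laser scanning cytometer (488 nm excitation, 500-530 nm emission, 1–25 µm objects >6 SD above background). Cells: PC12, inducible HTTex1-Q103-GFP, 100 nM tebufenozide; compounds titrated.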
IMPase Li cell: cell-permeable IMPase inhibitors with lithium potentiation. CHO-M1 cells, IP1 TR-FRET (IP-One), carbachol + lithium. Potency, µM (top dose mostly 59.4 µM), for the others: at the highest dose activity, negative = IMPase inhibition, usual class: inhibitors. 210,000 compounds, 0.35% hits;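 note: IP1 builds up when IMPase is blocked and the TR-FRET signal falls; plate controls were basal vehicle for no effect and high inhibitor control for full effect; nearly all actives have a fitted effect of over 50% in size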
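Concentration–response in CHO-M1 cells, lithium-potentiated; 30 min at 37C. IP1 detected by competitive TR-FRET after 10 min lysis at RT. Hill-fitted AC50.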
HTT ATP protect: protects HTT-Q103 PC12 cells, measured by ATP; PC12 HTT-Q103 induced, cytoprotection, ATP luminescence, 40 h; 230,000 compounds, 0.14% hits; Potency, µM (doses to about 56.4 µM), inactives show cytoprotection (ATP increase), most hits filed as activators; AID 1471; note: % of control where 0% means no effect; nearly all actives have a fitted effect of over 45% in size
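Compounds added alongside 100 nM tebufenozide, which induces toxic Q103 huntingtin exon 1-GFP in stable PC12 cells; surviving cells quantified by luminescent ATP measurement. Medium: phenol red-free DMEM, 5% equine and 5% calf serum.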
* marks the source's active call; other numbers are inactive results; ? = inconclusive; . = not tested or not shown; ! = a repeat was not active; [ ] = remark or other dose. Calls come from the whole dose curve; as a rule, active = well fitted curve in the direction sought with a large enough effect; inconclusive = small, poorly fitted or top-dose-only effect, or another doubt; inactive = no such curve, though single readings can be large; an effect the other way counts as inactive or inconclusive. Potency is the fitted concentration of half-maximal effect.

SMILES | NPSR antag | ERK EGF inh | HTT aggregate | IMPase Li cell | HTT ATP protect
Cc1c(C(=O)NCc2ccc3c(c2)OCO3)oc2ccc(S(=O)(=O)N3CCC(C)CC3)cc12 | -17.8%[46.1 µM] | -9.7% | -16.4% | 9.3% | 4.8%[10 µM]
Nc1c(C(=O)Nc2ccc(Br)cc2)sc2nc(-c3ccco3)ccc12 | ? | . | 1.1% | 11.2µM* | -48.7%
CCCCOc1ncnc2c1[nH]c1ccc(F)cc12 | 1.5%[46.1 µM] | . | 3.16µM* | 19.8%[38.3 µM] | -63.6%[0.074 µM]
COc1c(C(=O)Nc2ccc(Cc3ccncc3)cc2)ccc2ccccc12 | -7.3% | ? | 12.6µM* | 10.9% | .
Cc1cc(C)c2nc(C(F)(F)F)c(C#N)c(N)c2c1 | 14.1%[46.1 µM] | . | 5.62µM* | 9.8%[38.3 µM] | 37.0%[10 µM]
O=c1c(CCc2ccccc2)nc2cnc(N3CCOCC3)nc2n1C[C@H]1CCCO1 | . | 3.8% | . | ? | -4.7%
O=C(N=Nc1c(O)[nH]c2ccc(Br)cc12)c1ccccc1-n1cccc1 | 12.6µM* | . | -18.4% | 38.0%[38.3 µM] | -75.9%
Cc1nn2c3ccccc3n(CC(=O)c3cccs3)c2nc1=O | 21.2% | 7.5% | -0.9%[9.22 µM] | 3.98µM* | 4.8%[10 µM]
COC(=O)[C@@H]1CC[C@H](C)[C@@H](c2ccc(C)cc2)N1C(=O)c1ccc(/C=N\O[C@@H](C)CN2CCCCc3nc(C)c(C)cc32)cc1 | . | . | . | . | 12.1%[10 µM]
Cc1nc(SCCC(=O)O)c2ccccc2n1 | ? | . | 25.2% | 12.6µM* | 9.7%[1.9 µM]
CC(=O)N1CCC2(CC1)CN(c1ccccc1)C2 | . | -10.6% | . | 27.0% | 15.2%
Cc1c(-c2ccccc2)oc2c(C(=O)N3CCN(c4ccc([N+](=O)[O-])cc4)CC3)cccc2c1=O | ? | 8.2% | 3.98µM* | 13.9% | -25.3%[10 µM]
Oc1c(I)cc(Cl)c2cccnc12 | -12.6% | 3.2% | 10µM* | 5.8% | -234.7%
Cn1c(C(=O)OCC(=O)NCc2cccs2)cc2sccc21 | 17.7%[46.1 µM] | . | -5.8% | 14.1µM* | -12.9%
C#CCCCO/N=C1/[C@H]2O[C@@H]2[C@@H](O)[C@H]2[C@H]1CCn1c(=O)n(-c3ccccc3)c(=O)n12 | . | . | . | . | -12.9%[10 µM]
Cc1onc(-c2ccccc2Cl)c1C(=O)Nc1sc2c(c1C#N)CCC2 | -8.0%[46.1 µM] | . | 11.2µM* | 8.5% | 14.1%[10 µM]
O=C(Nc1ccc(F)cc1F)Nc1ccc(F)cc1F | -2.5% | 6.5% | 1.1%[9.22 µM] | 5.1% | 7.9%[10 µM]
COc1ccc(NC(=O)CCSc2ccc3ccccc3n2)cc1 | -17.2% | 1.3% | 5.3% | -14.5% | 6.5%[10 µM]
N#Cc1ccc(Oc2ccc(-c3cnc4ccccc4n3)cc2)cc1C#N | ? | 1.2% | -16.6% | 2.82µM* | 19.0%[10 µM]
Cc1cc(/C=C2\SC(=S)NC2=O)c(C)n1-c1ccc(O)cc1 | ? | -15.1%[57.5 µM] | 3.2%[9.22 µM] | . | -25.0%[10 µM]
COC(=O)CSc1nc(C)cc(C(F)(F)F)c1C#N | -13.5%[46.1 µM] | . | 6.1% | -6.8%[38.3 µM] | -10.2%
COC(=O)N1c2ccccc2C23[C@@H]4CN5CCC[C@]6(CCC12C(O)(C6)C4=O)[C@H]53 | . | -6.9% | . | 13.7% | ?
Cn1c(=O)c2c(SCC(=O)N3CCC(Cc4ccccc4)CC3)nc(C3CC3)nc2n(C)c1=O | . | . | . | . | 4.1%
O=C(COC(=O)c1cc(-c2cccs2)nc2ccccc12)NCc1ccco1 | -20.5%[46.1 µM] | . | 11.9%[9.22 µM] | 7.94µM* | -7.8%[10 µM]
O=C(Nc1ccc(Cl)cc1)Nc1nnc(-c2ccncc2)s1 | -18.7% | 5.7% | ? | 10.7% | 20.0%[10 µM]
SMILES | NPSR antag | ERK EGF inh | HTT aggregate | IMPase Li cell | HTT ATP protect
C=CCN1c2ccccc2[C@]23C[C@@H](C(=O)OC)N(S(=O)(=O)c4cccs4)C2=NC(C(=O)OC)=C(C(=O)OC)[C@H]13 | . | . | . | 7.1% | -23.0%[10 µM]
COC(=O)C1=C(C(=O)OC)[C@@H]2N(C)c3ccc(OC)cc3[C@@]23C[C@@H](C(=O)OC)N(C(C)=O)C3=N1 | . | . | . | 13.7% | .
COc1ccc(CN(C)CC(=O)Nc2ccccc2-c2ccccc2)c(OC)c1 | -56.3% | 8.6% | 20µM* | 16.3% | 10.0%[10 µM]
COC(=O)[C@@H]1CC[C@H](C)[C@@H](c2ccc(C)cc2)N1C(=O)c1ccc(/C=N/O[C@@H](C)CN2CCCCc3nc(C)c(C)cc32)cc1 | 10µM* | 0.5% | 13.1% | 16.4% | .
O=C(Nc1cccc(C(F)(F)F)c1)Nc1ccc(N2CCCC2)c(S(=O)(=O)Nc2ccccc2Cl)c1 | 10µM* | -0.7% | ? | 2.3% | -47.7%[10 µM]
COC(=O)c1sc(N2C(=O)C(O)=C(C(=O)c3ccc(C)o3)C2c2ccc(F)cc2)nc1C (centres undefined) | 22.4%[46.1 µM] | . | 11.1% | 7.94µM* | -9.9%[10 µM]
O=C(Nc1cccc(C(=O)N2CCN(Cc3ccccc3)CC2)c1)c1ccccc1 | -15.0%[46.1 µM] | . | 11.2µM* | -6.4%[38.3 µM] | -11.2%
Cc1c(C(=O)O)sc2ncnc(N3CCCCC3C)c12 (centres undefined) | 22.2%[46.1 µM] | . | -25.1% | 5.62µM* | -10.9%

Screens as filed in PubChem.
